Laboratory results taken from PubChem BioAssay (EPA / NIEHS).
Results filed as inconclusive are left out. The source made the active and inactive calls. Rule for the calls, unless noted: active = hit-call score of the fitted dose curve at least 0.9, where 1 is the maximum; inactive = score below 0.9.

Columns and labels:
[1] = molecular target: Paired box protein Pax-6 (Homo sapiens) (UniProt P26367); assay: ATG_Pax6_CIS: Attagene CIS-FACTORIAL HepG2 Assay for human Paired Box 6 (PAX6) (AID 2282956); settings: HepG2 CIS-FACTORIAL PAX6 reporter transcription, RNA readout; actives raise or lower the signal
Chain of Paired box protein Pax-6 (Homo sapiens) (P26367 whole entry, looked up): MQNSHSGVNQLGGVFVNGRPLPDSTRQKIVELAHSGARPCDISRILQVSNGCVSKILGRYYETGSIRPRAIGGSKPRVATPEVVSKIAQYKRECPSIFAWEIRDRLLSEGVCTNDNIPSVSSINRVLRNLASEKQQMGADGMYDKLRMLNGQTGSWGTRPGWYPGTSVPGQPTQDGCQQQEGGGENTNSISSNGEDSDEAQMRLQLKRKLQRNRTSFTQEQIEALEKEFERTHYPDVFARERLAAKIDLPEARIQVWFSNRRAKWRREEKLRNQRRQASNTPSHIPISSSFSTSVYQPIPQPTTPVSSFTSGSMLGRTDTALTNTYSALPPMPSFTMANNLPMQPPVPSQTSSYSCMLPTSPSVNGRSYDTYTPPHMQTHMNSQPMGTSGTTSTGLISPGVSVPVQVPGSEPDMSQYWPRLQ
In short: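 Read-out is reporter transcript level, measured by RT-PCR with fluorescent primer extension and capillary electrophoresis after 24 h dosing of transfected HepG2 cells. Activity in either direction fitted relative to DMSO control.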

[2] = ATG_PXRE_CIS: Attagene CIS-FACTORIAL HepG2 Assay for human Pregnane X Receptor Element (PXRE) (AID 2282957); settings: HepG2 Attagene CIS-FACTORIAL PXRE reporter, mRNA; actives raise or lower the signal
In short: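 Using HepG2 transfected with multiple reporter transcription units, endogenous factor-driven transcription was scored as reporter mRNA after 24 h exposure.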

[3] = ATG_PPRE_CIS: Attagene CIS-FACTORIAL HepG2 Assay for human Peroxisome Proliferator-activated Response Element (PPRE) (AID 2282958); settings: HepG2 PPRE cis-element reporter, Attagene transcription factor profiling; actives raise or lower the signal
In short: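 Endogenous PPRE-driven transcription is measured in HepG2 cells carrying transfected multi-reporter constructs. Reporter transcripts are quantified by RT-PCR, HpaI digestion and capillary electrophoresis 24 h after dosing. DMSO baseline, bidirectional fit.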

[4] = ATG_RORE_CIS: Attagene CIS-FACTORIAL HepG2 Assay for human RAR-related Orphan Receptor Element (RORE) (AID 2282959); settings: HepG2 Attagene cis-factorial RORE reporter, mRNA; actives raise or lower the signal
In short: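 RORE reporter transcripts reflecting endogenous factor activity were read after 24 h compound exposure of transfected HepG2 cells, using reverse transcription, PCR, fluorescent labelling and capillary electrophoresis sizing. Gain or loss fitted against DMSO.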

[5] = ATG_Sox_CIS: Attagene CIS-FACTORIAL HepG2 Assay for human SRY-box transcription factor (SOX) (AID 2282960); settings: HepG2 Attagene cis-factorial SOX reporter, mRNA; actives raise or lower the signal
In short: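 Reporter transcripts, measured by RT-PCR and capillary electrophoresis of labelled fragments, report endogenous SOX transcription factor activity. Transiently transfected human HepG2 cells receive chemical for 24 h; changes in either direction are fitted relative to DMSO.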

[6] = molecular target: Transcription factor Sp1 (Homo sapiens) (UniProt P08047); assay: ATG_Sp1_CIS: Attagene CIS-FACTORIAL HepG2 Assay for human Specificity Protein 1 (Sp1) (AID 2282961); settings: HepG2 Sp1 cis-reporter transcription, actives raise or lower the signal
Chain of Transcription factor Sp1 (Homo sapiens) (P08047 whole entry, looked up): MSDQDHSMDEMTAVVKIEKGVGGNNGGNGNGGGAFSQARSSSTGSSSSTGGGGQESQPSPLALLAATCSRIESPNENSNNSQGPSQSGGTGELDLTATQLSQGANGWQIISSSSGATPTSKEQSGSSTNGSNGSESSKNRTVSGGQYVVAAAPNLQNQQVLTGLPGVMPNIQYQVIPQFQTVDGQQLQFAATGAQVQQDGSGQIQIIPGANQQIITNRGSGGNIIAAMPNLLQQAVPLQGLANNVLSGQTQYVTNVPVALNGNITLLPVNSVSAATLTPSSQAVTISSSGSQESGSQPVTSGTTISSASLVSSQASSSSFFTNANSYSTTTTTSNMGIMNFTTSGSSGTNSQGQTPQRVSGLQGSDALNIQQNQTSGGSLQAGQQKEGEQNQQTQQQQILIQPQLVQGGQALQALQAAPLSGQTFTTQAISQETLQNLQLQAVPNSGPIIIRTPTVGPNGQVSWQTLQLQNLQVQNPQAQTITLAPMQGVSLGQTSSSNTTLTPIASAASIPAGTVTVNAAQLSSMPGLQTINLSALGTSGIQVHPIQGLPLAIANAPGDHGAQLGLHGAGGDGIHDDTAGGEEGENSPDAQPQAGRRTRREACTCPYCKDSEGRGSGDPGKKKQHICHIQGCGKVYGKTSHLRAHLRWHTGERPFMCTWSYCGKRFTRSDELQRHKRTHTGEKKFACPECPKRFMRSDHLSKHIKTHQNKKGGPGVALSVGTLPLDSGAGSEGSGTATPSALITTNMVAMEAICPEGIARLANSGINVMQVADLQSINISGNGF
In short: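 Read-out is reporter transcript level, measured by RT-PCR and fluorescent capillary electrophoresis after 24 h chemical treatment. System: transiently transfected HepG2 cells reporting endogenous transcription factor activity; gain or loss fitted against DMSO baseline.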

[7] = ATG_SREBP_CIS: Attagene CIS-FACTORIAL HepG2 Assay for human Sterol Regulatory Element Binding (SREBP) (AID 2282962); settings: HepG2 Attagene cis-factorial SREBP reporter, mRNA; actives raise or lower the signal
In short: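 Endogenous SREBP activity read as cis-element-driven reporter transcript in transiently transfected HepG2, 24 h post-dosing; quantified via RT-PCR plus capillary electrophoresis of fluorescent fragments. Gain or loss of signal fitted relative to DMSO baseline.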

[8] = molecular target: Signal transducer and activator of transcription 3 (Homo sapiens) (UniProt P40763); assay: ATG_STAT3_CIS: Attagene CIS-FACTORIAL HepG2 Assay for human Signal Transducer and Activator of Transcription 3 (STAT3) (AID 2282963); settings: HepG2, Attagene cis-factorial STAT3 reporter transcription; actives raise or lower the signal
Chain of Signal transducer and activator of transcription 3 (Homo sapiens) (P40763 whole entry, looked up): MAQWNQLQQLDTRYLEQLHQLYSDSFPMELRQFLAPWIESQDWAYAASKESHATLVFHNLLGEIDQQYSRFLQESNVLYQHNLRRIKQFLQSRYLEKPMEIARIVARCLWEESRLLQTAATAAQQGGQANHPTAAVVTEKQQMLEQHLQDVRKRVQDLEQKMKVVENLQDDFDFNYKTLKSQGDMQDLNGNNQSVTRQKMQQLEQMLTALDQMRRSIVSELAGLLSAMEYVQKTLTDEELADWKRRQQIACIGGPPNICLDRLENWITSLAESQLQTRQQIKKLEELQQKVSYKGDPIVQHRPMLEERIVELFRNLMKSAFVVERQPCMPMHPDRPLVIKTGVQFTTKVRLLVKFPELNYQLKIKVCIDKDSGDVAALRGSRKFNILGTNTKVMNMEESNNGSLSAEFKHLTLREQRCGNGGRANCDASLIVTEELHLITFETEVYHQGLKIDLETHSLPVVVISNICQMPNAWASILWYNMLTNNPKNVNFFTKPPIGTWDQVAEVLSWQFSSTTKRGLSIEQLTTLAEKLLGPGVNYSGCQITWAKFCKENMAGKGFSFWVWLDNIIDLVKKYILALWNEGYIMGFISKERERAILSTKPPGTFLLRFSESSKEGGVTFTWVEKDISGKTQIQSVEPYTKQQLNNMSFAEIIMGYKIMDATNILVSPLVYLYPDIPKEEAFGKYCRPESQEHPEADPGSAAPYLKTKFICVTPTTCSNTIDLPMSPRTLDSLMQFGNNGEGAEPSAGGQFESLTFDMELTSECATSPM
In short: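 Cis-factorial format: endogenous transcription factors in HepG2 drive transfected reporter units. After 24 h treatment, reporter RNA was reverse-transcribed, amplified, FAM-labelled and HpaI-digested before CE analysis; activity scored in both directions against DMSO.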

[9] = ATG_TA_CIS: Attagene CIS-FACTORIAL HepG2 Assay for human TA Basal Promoter (AID 2282964); settings: HepG2 Attagene CIS-factorial TA basal promoter reporter; actives raise or lower the signal
In short: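 Transient MRTU transfection of HepG2 preceded 24 h compound exposure. Reporter mRNA levels were then read by RT-PCR with capillary electrophoresis, and this background-control endpoint was fitted bidirectionally to DMSO.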

[10] = ATG_TCF_b_cat_CIS: Attagene CIS-FACTORIAL HepG2 Assay for human T-Cell-Factor with beta-catenin (TCF/b-cat) (AID 2282965); settings: HepG2 TCF/beta-catenin cis-reporter transcription, actives raise or lower the signal
In short: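 Endogenous transcription factor activity is captured through cis-promoter reporter constructs transiently introduced into human HepG2 liver cells. Induced reporter mRNA is measured after 24 h and fitted bidirectionally relative to DMSO.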

[11] = ATG_TAL_CIS: Attagene CIS-FACTORIAL HepG2 Assay for human TAL Basal Promoter (AID 2282966); settings: HepG2 Attagene cis-factorial TAL promoter reporter; actives raise or lower the signal;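 note: background control endpoint measuring basal TAL promoter reporter mRNA not a specific factor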
In short: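 After 24 hours of chemical exposure, transfected HepG2 cells yielded RNA that was converted to 6-FAM-labelled, HpaI-digested reporter fragments for capillary electrophoresis. Values derive from bidirectional fitting against DMSO controls.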

[12] = ATG_TGFb_CIS: Attagene CIS-FACTORIAL HepG2 Assay for human Transforming Growth Factor (TGF) (AID 2282967); settings: HepG2 Attagene CIS TGFb reporter, mRNA transcription; actives raise or lower the signal
In short: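 After a 24-hour incubation with compound, transfected HepG2 cells were lysed for RNA; reporter cDNA was amplified, fluorescently end-labeled and separated by CE. DMSO served as baseline for bidirectional fits.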

[13] = ATG_VDRE_CIS: Attagene CIS-FACTORIAL HepG2 Assay for human Vitamin D Receptor Element (VDRE) (AID 2282968); settings: HepG2 VDRE cis-reporter transcription, actives raise or lower the signal
In short: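 Measures endogenous factor activity through cis-element-driven reporter transcripts in transiently transfected HepG2. Cells are treated 24 h; reporter mRNA is quantified by RT-PCR and capillary electrophoresis; fitting is bidirectional.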

[14] = molecular target: X-box-binding protein 1 (Homo sapiens) (UniProt P17861); assay: ATG_Xbp1_CIS: Attagene CIS-FACTORIAL HepG2 Assay for human X-box Binding Protein 1 (XBP1) (AID 2282972); settings: HepG2 XBP1 cis-element reporter, Attagene multiplex; actives raise or lower the signal
Chain of X-box-binding protein 1 (Homo sapiens) (P17861 whole entry, looked up): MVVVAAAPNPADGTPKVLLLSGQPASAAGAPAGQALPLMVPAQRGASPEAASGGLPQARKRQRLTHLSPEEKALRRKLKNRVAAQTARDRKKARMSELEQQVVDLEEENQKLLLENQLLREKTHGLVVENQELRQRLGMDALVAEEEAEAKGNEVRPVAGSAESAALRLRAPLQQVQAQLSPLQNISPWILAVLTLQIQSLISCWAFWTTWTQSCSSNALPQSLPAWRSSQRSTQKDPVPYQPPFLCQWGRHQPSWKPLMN
In short: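 Reporter transcripts were quantified by RT-PCR with fluorescent primer extension and capillary electrophoresis after 24 h chemical exposure. Cells: transiently transfected HepG2 carrying cis-regulated reporter constructs; data fitted bidirectionally relative to DMSO.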

[15] = ATG_M_19_TRANS: Attagene TRANS-FACTORIAL HepG2 Assay for M19 Transcription Factor (Internal Marker) (AID 2282974; active = hit-call score of the fitted dose curve at least 0.9, where 1 is the maximum); settings: HepG2 Attagene TRANS-FACTORIAL M19 internal marker reporter
In short: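 Background-control readout: after 24 h chemical exposure of transfected HepG2 carrying GAL4-driven reporter units, RNA was reverse-transcribed, amplified, fluorescently labeled and sized by capillary electrophoresis; gain-of-signal fit against DMSO.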

[16] = molecular target: Estrogen receptor (Homo sapiens) (UniProt P03372); assay: ATG_ERa_TRANS: Attagene TRANS-FACTORIAL HepG2 Assay for human Estrogen Receptor alpha (ERa) (AID 2282970; active = hit-call score of the fitted dose curve at least 0.9, where 1 is the maximum); settings: HepG2 Attagene TRANS ERa GAL4 reporter, mRNA
Chain of Estrogen receptor (Homo sapiens) (P03372 whole entry, looked up, the tested form may be a part): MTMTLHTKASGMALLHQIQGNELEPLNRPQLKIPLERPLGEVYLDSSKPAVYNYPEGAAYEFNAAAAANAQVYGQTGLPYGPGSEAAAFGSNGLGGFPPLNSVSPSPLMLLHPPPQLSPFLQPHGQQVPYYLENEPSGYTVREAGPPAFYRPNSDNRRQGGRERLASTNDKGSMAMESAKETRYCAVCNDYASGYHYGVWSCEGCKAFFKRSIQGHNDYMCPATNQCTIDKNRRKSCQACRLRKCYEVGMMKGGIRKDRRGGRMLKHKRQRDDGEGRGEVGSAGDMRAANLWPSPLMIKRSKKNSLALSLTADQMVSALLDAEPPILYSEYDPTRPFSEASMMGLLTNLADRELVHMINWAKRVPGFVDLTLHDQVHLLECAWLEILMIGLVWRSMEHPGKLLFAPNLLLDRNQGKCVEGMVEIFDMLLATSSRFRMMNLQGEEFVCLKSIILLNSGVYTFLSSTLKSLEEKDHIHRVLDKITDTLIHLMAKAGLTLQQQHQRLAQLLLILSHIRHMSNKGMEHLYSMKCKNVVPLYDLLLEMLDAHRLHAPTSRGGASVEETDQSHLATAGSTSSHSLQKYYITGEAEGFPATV
In short: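 Liver-derived HepG2 cells expressing chimeric nuclear receptor-Gal4 proteins from transient transfection were exposed for 24 hours. Gain of reporter mRNA signal versus DMSO, read by capillary electrophoresis of FAM-labelled PCR products, was recorded.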

[17] = ATG_GAL4_TRANS: Attagene TRANS-FACTORIAL HepG2 Assay for GAL4 (Internal Marker) (AID 2282976; active = hit-call score of the fitted dose curve at least 0.9, where 1 is the maximum); settings: HepG2 Attagene TRANS GAL4 internal marker reporter
In short: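 First, HepG2 cells were transfected with reporter units under GAL4-UAS control. Next, they were treated with chemical for 24 h. Finally, RNA was reverse-transcribed, PCR-amplified, FAM-labelled and resolved by capillary electrophoresis, with induction scored against DMSO.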

[18] = molecular target: Estrogen-related receptor gamma (Homo sapiens) (UniProt P62508); assay: ATG_ERRg_TRANS: Attagene TRANS-FACTORIAL HepG2 Assay for human Estrogen-Related Receptor gamma (ERRg) (AID 2282977; active = hit-call score of the fitted dose curve at least 0.9, where 1 is the maximum;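 note: hits increase reporter signal over DMSO so potencies reflect activators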); settings: HepG2 Attagene TRANS reporter, ERRg transactivation
Chain of Estrogen-related receptor gamma (Homo sapiens) (P62508 whole entry, looked up, the tested form may be a part): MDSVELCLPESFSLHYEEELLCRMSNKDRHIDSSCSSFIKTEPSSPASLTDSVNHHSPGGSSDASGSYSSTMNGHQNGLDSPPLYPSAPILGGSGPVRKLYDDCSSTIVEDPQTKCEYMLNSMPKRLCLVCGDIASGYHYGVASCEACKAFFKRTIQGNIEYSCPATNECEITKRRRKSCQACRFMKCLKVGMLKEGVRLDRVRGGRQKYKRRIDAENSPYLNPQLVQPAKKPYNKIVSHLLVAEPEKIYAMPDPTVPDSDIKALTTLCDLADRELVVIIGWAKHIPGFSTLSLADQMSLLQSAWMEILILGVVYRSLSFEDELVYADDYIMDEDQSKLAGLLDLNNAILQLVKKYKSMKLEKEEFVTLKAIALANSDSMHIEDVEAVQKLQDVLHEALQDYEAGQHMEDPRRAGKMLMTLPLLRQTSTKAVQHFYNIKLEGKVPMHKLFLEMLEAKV
In short: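 Exogenous NR-Gal4 chimera activity was assessed in HepG2 cells bearing transfected GAL4-UAS reporters. After 24 h dosing, total RNA underwent RT-PCR, fluorescent primer extension and HpaI digestion before capillary electrophoresis, with gain of signal scored against DMSO.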

[19] = molecular target: Nuclear receptor subfamily 1 group I member 3 (Homo sapiens) (UniProt Q14994); assay: ATG_CAR_TRANS: Attagene TRANS-FACTORIAL HepG2 Assay for human Constitutive Androstane Receptor (CAR) (AID 2282969; active = hit-call score of the fitted dose curve at least 0.9, where 1 is the maximum;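 note: activators raise reporter mRNA above DMSO so AC50 marks induction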); settings: HepG2 Attagene TRANS-FACTORIAL CAR reporter
Chain of Nuclear receptor subfamily 1 group I member 3 (Homo sapiens) (Q14994 whole entry, looked up, the tested form may be a part): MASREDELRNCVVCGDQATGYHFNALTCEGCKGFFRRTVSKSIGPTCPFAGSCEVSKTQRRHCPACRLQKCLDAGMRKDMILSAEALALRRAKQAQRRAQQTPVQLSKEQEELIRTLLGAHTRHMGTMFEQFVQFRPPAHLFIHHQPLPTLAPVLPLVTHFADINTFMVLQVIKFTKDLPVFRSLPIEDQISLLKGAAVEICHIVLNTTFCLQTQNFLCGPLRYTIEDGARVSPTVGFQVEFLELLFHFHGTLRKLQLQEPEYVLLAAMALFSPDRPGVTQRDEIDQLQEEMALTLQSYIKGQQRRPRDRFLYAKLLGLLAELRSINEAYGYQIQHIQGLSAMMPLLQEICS
In short: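 Signal is reporter mRNA induction relative to DMSO, measured 24 h after dosing by RT-PCR with fluorescent primer extension and capillary electrophoresis. Human HepG2 liver cells carried transiently transfected chimeric NR-Gal4/GAL4-UAS reporter constructs.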

[20] = molecular target: Steroid hormone receptor ERR1 (Homo sapiens) (UniProt P11474); assay: ATG_ERRa_TRANS: Attagene TRANS-FACTORIAL HepG2 Assay for human Estrogen-Related Receptor alpha (ERRa) (AID 2282971; active = hit-call score of the fitted dose curve at least 0.9, where 1 is the maximum); settings: HepG2 Attagene TRANS reporter, ERRa transactivation
Chain of Steroid hormone receptor ERR1 (Homo sapiens) (P11474 whole entry, looked up, the tested form may be a part): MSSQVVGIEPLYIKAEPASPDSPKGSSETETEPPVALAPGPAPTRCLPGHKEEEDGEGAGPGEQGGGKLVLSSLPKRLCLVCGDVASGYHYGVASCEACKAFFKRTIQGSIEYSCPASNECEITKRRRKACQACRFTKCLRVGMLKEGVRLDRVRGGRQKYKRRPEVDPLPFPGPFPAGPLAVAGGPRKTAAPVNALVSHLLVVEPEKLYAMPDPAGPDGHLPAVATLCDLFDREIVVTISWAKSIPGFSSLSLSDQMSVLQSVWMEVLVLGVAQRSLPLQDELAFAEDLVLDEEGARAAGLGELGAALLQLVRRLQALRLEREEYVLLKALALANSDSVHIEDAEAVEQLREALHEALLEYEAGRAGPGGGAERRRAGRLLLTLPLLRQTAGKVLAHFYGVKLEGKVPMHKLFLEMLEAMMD
In short: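 Reporter transcript induction was quantified by RT-PCR and capillary electrophoresis of FAM-labelled, HpaI-cut products after 24 h treatment of HepG2 cells carrying transiently transfected GAL4-UAS reporter units and an exogenous ERRa-Gal4 fusion; activity scored as increase over DMSO.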

Measured: AC50

O=C1CCC(=O)N1Cl
inactive: [1] | [2] | [3] | [4] | [5] | [6] | [7] | [8] | [9] | [10] | [11] | [12] | [13] | [14] | [15]

CCCCCCCC[N+](C)(CCCCCCCC)CCCCCCCC
inactive: [1] | [2] | [3] | [4] | [5] | [6] | [7] | [8] | [9] | [10] | [11] | [12] | [16] | [14] | [15]

Cc1ccccc1C
active: [2] 36.5 µM
inactive: [1] | [3] | [4] | [5] | [6] | [7] | [8] | [9] | [10] | [11] | [12] | [13] | [14] | [17] | [18]

C=C(C)CCO
inactive: [1] | [3] | [4] | [5] | [6] | [7] | [8] | [9] | [11] | [13] | [16] | [14]
active: [2] 5.16 µM | [12] 0.316 µM

CCCCCCCCO[C@@H]1O[C@H](CO)[C@@H](O)[C@H](O)[C@H]1O
inactive: [1] | [2] | [3] | [4] | [5] | [6] | [7] | [8] | [9] | [10] | [11] | [12] | [13] | [14] | [15]

Cc1ccc(OC(=O)CC(C)C)cc1
inactive: [1] | [2] | [3] | [4] | [5] | [6] | [7] | [8] | [9] | [10] | [11] | [12] | [19] | [16] | [14] | [17]

CC(C)=CC1CC(C)CCO1 (stereo not drawn)
inactive: [1] | [2] | [3] | [4] | [5] | [6] | [7] | [8] | [9] | [11] | [12] | [13] | [14]

CCCCCCCCCCc1ccccc1
inactive: [1] | [2] | [3] | [4] | [5] | [6] | [7] | [8] | [9] | [10] | [11] | [13] | [16] | [20] | [14] | [17] | [18]

O=Nc1ccc(O)cc1
inactive: [1] | [2] | [3] | [4] | [5] | [6] | [7] | [8] | [9] | [10] | [11] | [12] | [14]
active: [16] 48.5 µM

COc1cc(NC(=O)CC(C)=O)c(OC)cc1Cl
active: [2] 31.5 µM
inactive: [1] | [3] | [4] | [5] | [6] | [7] | [8] | [9] | [10] | [11] | [19] | [16] | [20] | [14] | [15] | [17] | [18]

CCCC(=O)OCc1ccccc1
inactive: [1] | [2] | [3] | [4] | [5] | [6] | [7] | [8] | [9] | [11] | [12] | [13] | [20] | [14] | [15] | [17]

CC(C)c1ccc(C#N)cc1
inactive: [1] | [2] | [3] | [4] | [5] | [6] | [7] | [8] | [9] | [11] | [13] | [16] | [20] | [14] | [15]

COCCOCCOCCOCCOC
inactive: [1] | [2] | [3] | [4] | [5] | [6] | [7] | [8] | [9] | [11] | [12] | [13] | [14] | [17]
